Measured values as given in PubChem BioAssay (NCI).
Compounds without any hit were thinned out: in the full panel of roughly 83,000, 20% have a hit.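 How to read the values: 0–100, growth inhibition (40 = 60% inhibited); 0, no net growth; -100 to 0, cell death (-40 = 40% of starting cells died; -100 = all dead).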 Unmarked numbers belong to inactive results. The source made the active and inactive calls. Rule for the calls: active = growth percent below 10; inactive = the rest.

These compounds were tested on MDA-MB-435 melanoma (assay: NCI-60 one-dose screen, 48 h (100 = growth as untreated, 0 = no growth, -100 = all killed)). Conditions: 10 µM unless noted.

Compound	growth
COc1ccc(C(=O)c2c(N)nc3n2CCCC3)cc1OC	104%
O=C(CSc1ccc(Cl)cc1)Nc1ccc(-c2nc3ccccc3s2)c(Cl)c1	77.9%
O=C1C=CC(=O)N1CO	127%
COc1ccc2[nH]c(C(=O)OCc3ccc4cccc(O)c4n3)cc2c1	-86.2% (active)
COc1ccc(C(=O)C(C#N)c2cc(OC)c(OC)c(OC)c2)cc1 (stereo not drawn)	101%
Nc1cc2nc3ccccc3oc-2cc1=O	-88% (active)
C=CCn1c(C)nc2cc(Nc3nc(N4CCOCC4)nc4nc[nH]c34)ccc21	100%
COc1cc2c(cc1OC)C(=O)C(Br)CC2 (stereo not drawn)	20.2%
O=c1c2sc3ncc(Cl)cc3c2nnn1-c1cccc(Cl)c1	66.9%
CCCc1n(Cc2ccc3ccccc3c2)c2ccccc2[n+]1Cc1ccc2ccccc2c1	-82.8% (active)
COc1cc(CN2CCO[C@H](COc3cccc(F)c3)C2)ccc1Cl	29.2%
CCOC(=O)c1ccc(NC(=O)NC2=NCCS2)cc1	48.3%
O=C(OCc1ccc2c(Br)cc(Br)c(O)c2n1)c1cc2ccccc2[nH]1	-80.6% (active)
O=C1c2ccccc2C2N1CCC1CCc3ccccc3N12 (stereo not drawn)	110%
CCCCCCCCNC(C)C(O)c1ccc(SC(C)C)cc1 (stereo not drawn)	-40.8% (active)
COc1cc(/C=C/C(=O)c2ccc(NC(=O)CSc3nnc(-c4ccc(Cl)cc4)n3-c3ccccc3)cc2)cc(OC)c1OC	64.4%
O=C(c1ccccc1)N(CCCCl)C(=O)N(CCCCl)C(=O)c1ccccc1	89.6%
Cc1cc(C)cc(Nc2cc(C)nc3nc(C(F)(F)F)nn23)c1	36.9%
Clc1ccc(Nc2ncnc3c2sc2ncccc23)c(Cl)c1	36.3%
Cc1ccc(Nc2nc(NCCO)c3ccccc3n2)cc1C	-35.8% (active)

Compound	growth
COc1cc(NCCCCC(C)N)c2nccc(C)c2c1 (stereo not drawn)	106%
NC(=O)c1noc(C(=O)c2ccccc2)c1N	95.6%
O=C(NO)c1ccc(NCc2csc3ccccc23)cc1	82.4%
CC1=NC(c2ccc(Cl)cc2)C2=C(N1)/C(=C/c1ccc(Cl)cc1)CCC2 (stereo not drawn)	22.4%
COc1ccc(-c2nnc(SCC(=O)Nc3ccc(C(=O)/C=C/c4ccc(Cl)cc4)cc3)n2-c2ccccc2)cc1	105%
Oc1[nH]c2ccccc2c1/C=c1/ccc2c(c1)N=C(c1ccc(C(F)(F)F)cc1)N=2	32.5%
Fc1ccc(-c2nnc(N3CCOCC3)c3ccccc23)cc1	86.6%
COc1ccc2cc(-c3nc(C)c(C(C)=O)c(-c4ccc(C)cc4)n3)ccc2c1	89.1%
C/C(=N\OC(=O)Nc1cccc(Cl)c1)c1ccccc1	93.1%
Cc1ccc(O)c(Cc2ccccc2)c1	107%
Oc1c(C(c2ccc(F)cc2)N2CCCCC2)ccc2cncnc12 (stereo not drawn)	14.1%
COc1ccc2[nH]cc(C(c3ccc(Cl)cc3)N3CCCC3)c2c1 (stereo not drawn)	105%
COc1cc2c(cc1C)NC(=O)/C2=C\c1c[nH]c2ccccc12	68.8%
C=CCn1c(SCC(=O)Nc2ccc(/C(C)=N\O)cc2)nnc1-c1cc(-c2ccc(Cl)cc2)nc2ccccc12	30.8%
COc1cccc2nc(Nc3cccc(NC(=O)c4cc(N5CCOCC5)cc(C(F)(F)F)c4)c3)ccc12	55.3%
Cc1ccc(CSCc2ccc(C(=O)NC3CC3)o2)cc1	77.7%
Cc1n(Cc2ccc3ccccc3n2)cc[n+]1Cc1ccc2ccccc2c1	0.529% (active)
Cc1ccc(S(=O)(=O)NC(CCC(=O)Nc2ccc(Cl)cc2)C(=O)Nc2ccc(Cl)cc2)cc1 (stereo not drawn)	38.4%
O=C1Nc2ccccc2/C1=C/c1c[nH]c2ccccc12	92.3%

The compounds below were run on SW-620 colon in the same assay as above. Conditions: 10 µM unless noted.

Compound	growth
COc1ccc(C(=O)c2c(N)nc3n2CCCC3)cc1OC	101%
O=C(CSc1ccc(Cl)cc1)Nc1ccc(-c2nc3ccccc3s2)c(Cl)c1	65.9%
O=C1C=CC(=O)N1CO	115%
COc1ccc2[nH]c(C(=O)OCc3ccc4cccc(O)c4n3)cc2c1	-72.8% (active)
COc1ccc(C(=O)C(C#N)c2cc(OC)c(OC)c(OC)c2)cc1 (stereo not drawn)	107%
Nc1cc2nc3ccccc3oc-2cc1=O	11.6%
C=CCn1c(C)nc2cc(Nc3nc(N4CCOCC4)nc4nc[nH]c34)ccc21	93.1%
COc1cc2c(cc1OC)C(=O)C(Br)CC2 (stereo not drawn)	25.1%
O=c1c2sc3ncc(Cl)cc3c2nnn1-c1cccc(Cl)c1	80.5%
CCCc1n(Cc2ccc3ccccc3c2)c2ccccc2[n+]1Cc1ccc2ccccc2c1	-74.2% (active)
COc1cc(CN2CCO[C@H](COc3cccc(F)c3)C2)ccc1Cl	47.4%
CCOC(=O)c1ccc(NC(=O)NC2=NCCS2)cc1	77.8%
O=C(OCc1ccc2c(Br)cc(Br)c(O)c2n1)c1cc2ccccc2[nH]1	-69.2% (active)
O=C1c2ccccc2C2N1CCC1CCc3ccccc3N12 (stereo not drawn)	102%
CCCCCCCCNC(C)C(O)c1ccc(SC(C)C)cc1 (stereo not drawn)	-63.6% (active)
COc1cc(/C=C/C(=O)c2ccc(NC(=O)CSc3nnc(-c4ccc(Cl)cc4)n3-c3ccccc3)cc2)cc(OC)c1OC	68.2%
O=C(c1ccccc1)N(CCCCl)C(=O)N(CCCCl)C(=O)c1ccccc1	89.8%
Cc1cc(C)cc(Nc2cc(C)nc3nc(C(F)(F)F)nn23)c1	35.2%
Clc1ccc(Nc2ncnc3c2sc2ncccc23)c(Cl)c1	47.9%
Cc1ccc(Nc2nc(NCCO)c3ccccc3n2)cc1C	13.5%

Compound	growth
COc1cc(NCCCCC(C)N)c2nccc(C)c2c1 (stereo not drawn)	93.3%
NC(=O)c1noc(C(=O)c2ccccc2)c1N	101%
O=C(NO)c1ccc(NCc2csc3ccccc23)cc1	61.5%
CC1=NC(c2ccc(Cl)cc2)C2=C(N1)/C(=C/c1ccc(Cl)cc1)CCC2 (stereo not drawn)	82.1%
COc1ccc(-c2nnc(SCC(=O)Nc3ccc(C(=O)/C=C/c4ccc(Cl)cc4)cc3)n2-c2ccccc2)cc1	101%
Oc1[nH]c2ccccc2c1/C=c1/ccc2c(c1)N=C(c1ccc(C(F)(F)F)cc1)N=2	63.7%
Fc1ccc(-c2nnc(N3CCOCC3)c3ccccc23)cc1	100%
COc1ccc2cc(-c3nc(C)c(C(C)=O)c(-c4ccc(C)cc4)n3)ccc2c1	91.3%
C/C(=N\OC(=O)Nc1cccc(Cl)c1)c1ccccc1	95.3%
Cc1ccc(O)c(Cc2ccccc2)c1	98.4%
Oc1c(C(c2ccc(F)cc2)N2CCCCC2)ccc2cncnc12 (stereo not drawn)	18.1%
COc1ccc2[nH]cc(C(c3ccc(Cl)cc3)N3CCCC3)c2c1 (stereo not drawn)	112%
COc1cc2c(cc1C)NC(=O)/C2=C\c1c[nH]c2ccccc12	101%
C=CCn1c(SCC(=O)Nc2ccc(/C(C)=N\O)cc2)nnc1-c1cc(-c2ccc(Cl)cc2)nc2ccccc12	41.1%
COc1cccc2nc(Nc3cccc(NC(=O)c4cc(N5CCOCC5)cc(C(F)(F)F)c4)c3)ccc12	95.8%
Cc1ccc(CSCc2ccc(C(=O)NC3CC3)o2)cc1	66.2%
Cc1n(Cc2ccc3ccccc3n2)cc[n+]1Cc1ccc2ccccc2c1	20.6%
Cc1ccc(S(=O)(=O)NC(CCC(=O)Nc2ccc(Cl)cc2)C(=O)Nc2ccc(Cl)cc2)cc1 (stereo not drawn)	31.1%
O=C1Nc2ccccc2/C1=C/c1c[nH]c2ccccc12	100%
